Calls of active or inactive are those of the source.

In assay [1] the test system is PRMT1 (protein arginine N-methyltransferase 1). As to the kind of experiment: PRMT1 binders on small-molecule microarrays, primary screen, biochemical, small-molecule microarray, 635 nm fluorescence (AID 1088).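 Further: binding of Prmt1 protein to compounds spotted on small-molecule microarray slides.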 The following applies: small-molecule microarray binding, higher = more signal.
Assay [2] can be described thus: yeast growth modulation, basal conditions, primary screen, YJM789 clinical isolate, OD600, 24 h (AID 1089).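 Further: growth of clinical yeast isolate S. cerevisiae YJM 789 seeded 1000 cells per well; test concentration not given here.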 As to conditions: S. cerevisiae YJM789 growth, higher = more signal, called active from +8 up or from −8 down.
A short description of assay [3]: fission yeast growth modulation, primary screen, strain 972, OD600, 24 h, no modulator (AID 1090).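 Further: basal condition with compound alone and no growth modifier present; test concentration not given here.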 As to conditions: S. pombe 972 growth, higher = more signal, called active from +8 up or from −8 down.
Assay [4] can be described thus: S. cerevisiae growth modulation with rapamycin, primary screen, strain BY4716, OD600, 96 h (AID 1091). Further: test concentration not given here. The following applies: higher = more signal, called active from +8 up or from −8 down.
The target in assay [5] is Torsin-1A-interacting protein 2 (Homo sapiens) (UniProt Q8NFQ8). As to the kind of experiment: LULL1 binders on small-molecule microarray, primary screen, cell lysate, human LULL1 lysate, 635/667 nm fluorescence (AID 1092).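 Further: probe is lysate of COS7 cells overexpressing human LULL1; score merges per-feature 667 nm fluorescence with signal-to-noise.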 The following applies: hLULL1 lysate binding, 635 nm fluorescence, higher = more signal.
Assay [6] is described as follows: E. coli growth modulation, two-sided OD650, primary screen, E. coli filamentation project, strain DRC41, 24 h (AID 1093).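 Further: MC1000 strain lacking acrAB efflux and sulA so SOS filamentation is blocked; test concentration not given here.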 As to conditions: OD650, 24 h, higher = more signal, called active from +8 up or from −8 down.
A short description of assay [7]: small-molecule microarray binders of probe aLefty2, primary screen, biochemical, biotinylated probe, 635/667 nm fluorescence (AID 1094).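 Further: score merges spot fluorescence near 667 nm with spot signal-to-noise ratio.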 As to conditions: higher = more signal.
Assay [8] concerns Noggin (protein binding on small-molecule microarray). As to the kind of experiment: Noggin binders on small-molecule microarray, primary screen, biochemical, 635/667 nm fluorescence (AID 1095).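 Further: score merges 667 nm feature fluorescence with signal to noise over triplicate slides.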 The following applies: 635 nm fluorescence, higher = more signal.
The target in assay [9] is Neurogenic locus notch homolog protein 3 (Homo sapiens) (UniProt Q9UM47). As to the kind of experiment: NOTCH3 binders on small-molecule microarray, primary screen, biochemical, 635/667 nm fluorescence (AID 1096). The following applies: NOTCH3 binding, 635 nm fluorescence, higher = more signal.
A short description of assay [10]: small-molecule microarray binders of probe aEGFR, primary screen, biochemical, biotinylated probe, 635/667 nm fluorescence (AID 1097).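 Further: probe is a biotinylated anti-EGFR antibody binding compounds printed on slides; score combines fluorescence near 667 nm and signal to noise of each spot.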 As to conditions: higher = more signal.
Assay [11] relates to Plasmodium falciparum Sir2 (PF13_0152, Sir2A). Kind of assay: pfSir2 binders on small-molecule microarrays, primary screen, biochemical, small-molecule microarray, 635 nm fluorescence (AID 1098).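 Further: score merges spot fluorescence intensity with its signal-to-noise ratio.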 As to conditions: small-molecule microarray binding, fluorescence 635 nm; higher = more signal.
Assay [12] is described as follows: small-molecule microarray binders of probe aDKK1, primary screen, biochemical, biotinylated probe, 635/667 nm fluorescence (AID 1099).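 Further: score merges 667nm spot fluorescence with signal to noise across triplicate slides; reference of the scale not given here.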 As to conditions: higher = more signal.
The nature of assay [13]: small-molecule microarray binders of probe aCHRDL2, primary screen, biochemical, biotinylated probe, 635/667 nm fluorescence (AID 1100). As to conditions: higher = more signal.
Assay [14] in a line: splicing luciferase reporter signal modulators, primary screen, spliceosome inhibition project, cell-based, HEK293, splice +/- reporter (AID 1101).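 Further: HEK293 cells carrying a splicing-competent luciferase reporter gene; test concentration not given here.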 As to conditions: luminescence, 24 h, higher = more signal, called active from +8 up or from −8 down. For orientation: A reporter such as luciferase makes a cellular process visible.
For assay [15], the target named is Fibroblast growth factor 10 (Homo sapiens) (UniProt O15520). As to the kind of experiment: FGF10 binders on small-molecule microarrays, primary screen, biochemical, small-molecule microarray, 635 nm fluorescence (AID 1102). As to conditions: FGF10 binding, fluorescence 635 nm, higher = more signal.
The subject of assay [16] is glycogen synthase kinase-3 (GSK3A per assay name; protocol says GSK3B). As to the kind of experiment: GSK3 binders on small-molecule microarrays, primary screen, biochemical, small-molecule microarray, 635 nm fluorescence, GSK3A (AID 1103). Further: the record names both GSK3A and GSK3B. The following applies: small-molecule microarray binding, fluorescence 635 nm; higher = more signal.
For assay [17], the target named is Epidermal growth factor receptor (Homo sapiens) (UniProt P00533). As to the kind of experiment: EGFR binders on small-molecule microarrays, primary screen, biochemical, small-molecule microarray, 635 nm fluorescence (AID 1104).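 Further: score merges 667 nm emission intensity with spot signal to noise over triplicate slides.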 As to conditions: EGFR binding, higher = more signal.
Assay [18] addresses Follistatin-related protein 3 (Homo sapiens) (UniProt O95633). Kind of assay: FSTL3 binders on small-molecule microarrays, primary screen, biochemical, small-molecule microarray, 635 nm fluorescence (AID 1105).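 Further: score merges emission near 667 nm and signal to noise per printed spot across three slides.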 As to conditions: FSTL3 binding, higher = more signal.
Assay [19] concerns the target Dickkopf-related protein 1 (Homo sapiens) (UniProt O94907). Kind of assay: DKK1 binders on small-molecule microarrays, primary screen, biochemical, small-molecule microarray, 635 nm fluorescence scan (AID 1106).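 Further: score merges emission near 667 nm with signal to noise over three replicate slides.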 As to conditions: DKK1 binding, higher = more signal.
Assay [20] concerns Inhibin beta A chain (activin A). Kind of assay: INHBA (activin A) binders on microarrays, primary screen, biochemical, small-molecule microarray, 635 nm fluorescence scan (AID 1107).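 Further: mouse activin A protein probed at 4.33 µg/mL on printed slides; score merges bound-protein fluorescence near 667 nm with spot signal-to-noise.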 The following applies: small-molecule microarray binding, higher = more signal.

Sequence of Neurogenic locus notch homolog protein 3 (Homo sapiens) (Q9UM47 whole entry, looked up): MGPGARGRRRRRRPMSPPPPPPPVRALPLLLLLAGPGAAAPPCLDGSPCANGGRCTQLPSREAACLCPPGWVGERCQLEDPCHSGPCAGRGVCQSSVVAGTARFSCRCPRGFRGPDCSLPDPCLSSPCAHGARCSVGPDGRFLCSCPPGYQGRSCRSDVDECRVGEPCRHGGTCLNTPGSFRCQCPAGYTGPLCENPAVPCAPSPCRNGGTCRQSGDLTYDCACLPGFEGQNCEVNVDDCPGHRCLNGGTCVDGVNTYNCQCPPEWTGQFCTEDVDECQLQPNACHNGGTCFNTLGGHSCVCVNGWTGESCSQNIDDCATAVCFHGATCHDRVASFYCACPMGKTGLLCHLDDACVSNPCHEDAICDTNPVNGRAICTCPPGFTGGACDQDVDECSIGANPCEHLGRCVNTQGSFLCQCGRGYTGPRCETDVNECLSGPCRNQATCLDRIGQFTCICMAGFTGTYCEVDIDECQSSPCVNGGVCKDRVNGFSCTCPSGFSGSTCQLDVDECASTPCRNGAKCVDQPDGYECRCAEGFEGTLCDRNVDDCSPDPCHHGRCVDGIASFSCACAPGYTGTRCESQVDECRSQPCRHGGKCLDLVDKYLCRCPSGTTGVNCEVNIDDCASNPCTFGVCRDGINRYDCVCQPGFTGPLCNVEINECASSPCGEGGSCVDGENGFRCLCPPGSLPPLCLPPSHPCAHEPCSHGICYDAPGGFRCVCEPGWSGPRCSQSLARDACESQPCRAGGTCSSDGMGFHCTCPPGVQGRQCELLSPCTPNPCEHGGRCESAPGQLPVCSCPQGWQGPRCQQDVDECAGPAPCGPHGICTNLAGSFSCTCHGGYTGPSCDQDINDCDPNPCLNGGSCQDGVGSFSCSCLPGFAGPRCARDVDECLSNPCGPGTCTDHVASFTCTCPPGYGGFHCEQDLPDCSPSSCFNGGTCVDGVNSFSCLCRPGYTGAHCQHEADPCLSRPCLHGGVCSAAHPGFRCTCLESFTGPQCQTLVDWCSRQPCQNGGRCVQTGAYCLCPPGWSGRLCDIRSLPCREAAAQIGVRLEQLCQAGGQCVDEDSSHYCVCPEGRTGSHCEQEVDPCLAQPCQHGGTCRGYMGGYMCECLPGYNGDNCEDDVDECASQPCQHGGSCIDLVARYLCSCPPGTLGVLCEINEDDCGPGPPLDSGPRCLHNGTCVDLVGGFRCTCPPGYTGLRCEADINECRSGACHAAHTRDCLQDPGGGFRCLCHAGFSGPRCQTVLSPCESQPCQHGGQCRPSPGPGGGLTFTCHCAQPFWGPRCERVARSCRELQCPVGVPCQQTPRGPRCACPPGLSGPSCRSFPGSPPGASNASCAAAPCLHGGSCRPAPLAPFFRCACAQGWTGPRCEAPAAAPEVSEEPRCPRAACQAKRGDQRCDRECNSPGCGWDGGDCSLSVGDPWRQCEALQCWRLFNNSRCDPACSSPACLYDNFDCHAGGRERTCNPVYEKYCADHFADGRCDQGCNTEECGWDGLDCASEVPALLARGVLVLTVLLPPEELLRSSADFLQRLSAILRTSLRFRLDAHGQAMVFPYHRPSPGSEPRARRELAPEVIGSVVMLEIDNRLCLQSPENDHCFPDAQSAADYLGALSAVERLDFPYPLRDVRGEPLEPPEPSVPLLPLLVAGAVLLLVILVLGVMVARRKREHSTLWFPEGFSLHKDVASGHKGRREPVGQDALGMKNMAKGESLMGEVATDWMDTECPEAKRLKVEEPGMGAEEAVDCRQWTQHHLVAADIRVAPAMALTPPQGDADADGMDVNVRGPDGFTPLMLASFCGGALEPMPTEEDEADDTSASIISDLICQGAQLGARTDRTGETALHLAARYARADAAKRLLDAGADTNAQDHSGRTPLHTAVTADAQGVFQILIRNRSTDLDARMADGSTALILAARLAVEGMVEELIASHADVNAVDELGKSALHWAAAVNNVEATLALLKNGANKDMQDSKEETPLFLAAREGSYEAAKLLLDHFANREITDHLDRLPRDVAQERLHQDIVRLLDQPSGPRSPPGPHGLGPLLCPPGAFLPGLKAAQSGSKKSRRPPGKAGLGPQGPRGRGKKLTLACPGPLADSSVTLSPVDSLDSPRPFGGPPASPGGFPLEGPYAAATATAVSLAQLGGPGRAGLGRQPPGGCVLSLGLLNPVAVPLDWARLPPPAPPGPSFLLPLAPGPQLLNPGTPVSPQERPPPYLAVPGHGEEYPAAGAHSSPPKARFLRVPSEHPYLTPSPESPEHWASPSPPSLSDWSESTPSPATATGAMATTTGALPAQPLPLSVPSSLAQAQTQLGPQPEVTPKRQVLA
Sequence of Epidermal growth factor receptor (Homo sapiens) (P00533 whole entry, looked up): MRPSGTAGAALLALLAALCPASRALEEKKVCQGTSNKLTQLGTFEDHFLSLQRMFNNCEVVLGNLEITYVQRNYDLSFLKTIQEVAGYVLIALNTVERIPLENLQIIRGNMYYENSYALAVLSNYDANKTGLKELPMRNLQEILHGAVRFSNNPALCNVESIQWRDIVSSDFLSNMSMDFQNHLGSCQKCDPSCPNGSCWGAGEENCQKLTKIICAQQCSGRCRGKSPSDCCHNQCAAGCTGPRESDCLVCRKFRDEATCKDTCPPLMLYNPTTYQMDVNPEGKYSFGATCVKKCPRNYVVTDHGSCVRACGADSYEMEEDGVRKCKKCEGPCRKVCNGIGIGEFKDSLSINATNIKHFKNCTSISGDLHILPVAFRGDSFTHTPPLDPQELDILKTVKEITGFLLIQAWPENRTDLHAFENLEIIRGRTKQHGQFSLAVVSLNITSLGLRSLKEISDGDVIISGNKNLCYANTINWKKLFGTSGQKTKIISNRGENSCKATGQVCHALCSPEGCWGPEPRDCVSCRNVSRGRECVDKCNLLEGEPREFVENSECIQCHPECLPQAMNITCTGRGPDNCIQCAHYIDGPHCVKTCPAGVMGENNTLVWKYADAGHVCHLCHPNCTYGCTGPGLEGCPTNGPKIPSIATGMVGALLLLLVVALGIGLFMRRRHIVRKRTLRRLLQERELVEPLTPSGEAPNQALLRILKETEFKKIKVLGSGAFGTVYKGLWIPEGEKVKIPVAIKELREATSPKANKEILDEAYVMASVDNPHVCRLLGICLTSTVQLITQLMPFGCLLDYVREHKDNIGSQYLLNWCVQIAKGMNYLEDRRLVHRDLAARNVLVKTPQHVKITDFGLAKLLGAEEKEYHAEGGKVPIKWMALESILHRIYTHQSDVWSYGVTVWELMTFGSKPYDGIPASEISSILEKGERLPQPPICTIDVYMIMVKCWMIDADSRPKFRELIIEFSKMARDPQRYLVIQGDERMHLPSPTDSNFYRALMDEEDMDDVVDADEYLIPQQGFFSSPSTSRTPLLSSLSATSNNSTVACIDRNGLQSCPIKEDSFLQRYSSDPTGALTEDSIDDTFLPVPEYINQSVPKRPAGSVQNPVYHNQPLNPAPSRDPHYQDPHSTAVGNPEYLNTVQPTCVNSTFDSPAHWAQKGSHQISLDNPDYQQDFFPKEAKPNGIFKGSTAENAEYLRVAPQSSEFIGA
Sequence of Follistatin-related protein 3 (Homo sapiens) (O95633 whole entry, looked up): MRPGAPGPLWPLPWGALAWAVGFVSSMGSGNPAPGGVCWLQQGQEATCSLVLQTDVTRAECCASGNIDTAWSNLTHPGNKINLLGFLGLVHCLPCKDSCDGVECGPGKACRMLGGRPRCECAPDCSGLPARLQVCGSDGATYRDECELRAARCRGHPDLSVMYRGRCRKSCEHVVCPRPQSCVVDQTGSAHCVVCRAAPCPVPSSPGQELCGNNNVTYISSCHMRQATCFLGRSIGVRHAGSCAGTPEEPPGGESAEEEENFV
Sequence of Dickkopf-related protein 1 (Homo sapiens) (O94907 whole entry, looked up): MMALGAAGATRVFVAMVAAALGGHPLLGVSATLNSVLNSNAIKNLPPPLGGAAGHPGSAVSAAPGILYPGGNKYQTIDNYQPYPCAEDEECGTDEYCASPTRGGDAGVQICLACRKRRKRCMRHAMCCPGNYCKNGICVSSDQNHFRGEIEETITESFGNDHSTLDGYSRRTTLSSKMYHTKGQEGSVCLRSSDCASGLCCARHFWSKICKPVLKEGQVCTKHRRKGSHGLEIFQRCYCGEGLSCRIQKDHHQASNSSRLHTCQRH
Sequence of Fibroblast growth factor 10 (Homo sapiens) (O15520 whole entry, looked up): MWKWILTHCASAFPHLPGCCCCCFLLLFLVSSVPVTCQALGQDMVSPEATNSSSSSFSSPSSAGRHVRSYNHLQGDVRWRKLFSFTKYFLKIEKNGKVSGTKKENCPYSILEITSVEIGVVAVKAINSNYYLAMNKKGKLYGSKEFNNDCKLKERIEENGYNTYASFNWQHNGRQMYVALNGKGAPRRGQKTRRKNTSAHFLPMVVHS
Sequence of Torsin-1A-interacting protein 2 (Homo sapiens) (Q8NFQ8 whole entry, looked up): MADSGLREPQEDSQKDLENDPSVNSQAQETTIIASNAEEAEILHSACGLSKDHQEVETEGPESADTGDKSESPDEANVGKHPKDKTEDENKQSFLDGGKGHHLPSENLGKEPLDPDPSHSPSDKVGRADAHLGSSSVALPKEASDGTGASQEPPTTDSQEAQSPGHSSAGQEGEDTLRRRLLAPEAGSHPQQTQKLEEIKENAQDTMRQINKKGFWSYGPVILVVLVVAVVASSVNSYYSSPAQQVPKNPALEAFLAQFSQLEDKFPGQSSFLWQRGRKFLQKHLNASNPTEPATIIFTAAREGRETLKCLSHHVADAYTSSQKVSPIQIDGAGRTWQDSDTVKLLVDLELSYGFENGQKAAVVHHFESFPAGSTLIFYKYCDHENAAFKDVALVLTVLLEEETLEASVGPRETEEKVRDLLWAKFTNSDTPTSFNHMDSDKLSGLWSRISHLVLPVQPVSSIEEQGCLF

As to `CN(C)CCCC[C@@H]1NC(=O)[C@@H]2C[C@H](C(=O)NCCCCCCNC(=O)CS)[C@H](c3cccc(OCCO)c3)N2C1=O`, the composite z-score in assay [1] came to 1.39; in [5] it was 1.18; in [7], 0.0575; in assay [8], 0.333; in [9] it was 0.131; in [10] it was 0.124. Also, the composite z-score was 1.59 in assay [11]; 0.0307 in assay [12]; 0.358 in assay [13]; 0.419 in assay [15]; 0.842 in assay [16]; -0.247 in assay [17]. The composite z-score is -0.0613 in [18], 0.735 in assay [19] and -0.0529 in assay [20]. The z-score in assay [2] was -0.283 (inactive); in assay [3], -0.0576 (inactive); in [4] it was -0.471 (inactive); in [6], -0.142 (inactive); in assay [14], -0.162 (inactive).

Regarding `COCCOC(=O)N1C(=O)[C@@]2(c3cc(C#CCC(C(=O)OC)C(=O)OC)ccc31)[C@H](c1ccc(OCCO)cc1)N1[C@H](c3ccccc3)[C@H](c3ccccc3)OC(=O)[C@H]1[C@@H]2C(=O)N1CCCCCCC1`, the composite z-score was determined as 1.56 in [1]; 3.6 in assay [5]; 1.68 in [7]; 1.43 in assay [8]; 1.06 in assay [9]; 1.03 in assay [10]. Moreover, the composite z-score was determined as 1.27 in assay [11]; 2.5 in assay [12]; 1.21 in [13]; 0.778 in assay [15]; 1.34 in assay [16]; 1.32 in [17]. For the same compound, the composite z-score amounted to 1.66 in assay [18], 1.04 in [19] and 1.93 in assay [20]. In addition, the z-score was 1.9 (inactive) in assay [2]; 0.911 (inactive) in assay [3]; 3.67 (inactive) in assay [4]; 1.43 (inactive) in assay [6]; -0.915 (inactive) in [14].

`COCCOC(=O)N1C(=O)[C@@]2(c3cc(C#Cc4ccc(OC)cc4)ccc31)[C@H](c1ccc(OCCO)cc1)N1[C@H](c3ccccc3)[C@H](c3ccccc3)OC(=O)[C@H]1[C@@H]2C(=O)N1CCCCCCC1`: the composite z-score in [1] came to 1.49; in assay [5] it was 3.3; in [7] it was 1.45; in [8] it was 2.09; in [9], 0.955; in assay [10] it was 0.882. For the same compound, the composite z-score in assay [11] came to 1.7; in assay [12] it was 2.22; in assay [13], 1.36; in assay [15], 0.821; in assay [16], 1.24; in [17], 0.719. Further, the composite z-score was 1.52 in assay [18], 1.29 in assay [19] and 1.65 in assay [20]. The z-score was -1.32 (inactive) in [2]; -0.0066 (inactive) in assay [3]; 3.2 (inactive) in [4]; 0.106 (inactive) in [6]; -1.58 (inactive) in [14].

Take `C=CC(CO)NC(=O)OCC1c2ccccc2-c2ccccc21` (stereo not given): the composite z-score was -0.341 in assay [1]; -0.652 in assay [5]; -0.145 in [7]; 0.497 in [8]; 0.493 in [9]; -0.0192 in assay [10]. Further, the composite z-score in assay [11] is 0.193; in assay [12] it was -0.291; in assay [13] it was -0.475; in [15] it was 0.324; in assay [16] it was 0.365; in assay [17], 0.674. For the same compound, the composite z-score in [18] worked out at 0.608; in assay [19], 0.554; in assay [20], 0.26. Besides, the z-score is -1.2 (inactive) in assay [2]; -0.0715 (inactive) in assay [3]; -0.29 (inactive) in assay [4]; -0.77 (inactive) in assay [6]; 0.406 (inactive) in assay [14].

On to `COC(=O)[C@@]1(Cc2ccc(OC)cc2)[C@H]2c3cc(C(=O)N(C)C)n(Cc4ccsc4Br)c3C[C@H]2CN1C(=O)c1ccccc1`, for which the composite z-score in assay [1] was -0.323; in assay [5], 3.41; in [7], 0.599; in assay [8], -0.56; in [9], 0.251; in [10], 0.301. Besides, the composite z-score in assay [11] is 0.895; in [12], 1.08; in assay [13], 0.826; in assay [15], -0.0197; in [16], -0.288; in assay [17] it was 0.374. In addition, the values for the composite z-score in [18], in assay [19] and in [20] were -0.288, -0.414 and 0.758, respectively. Also, the z-score in [2] was 1.36 (inactive); in [3], 1.51 (inactive); in assay [4], 1.53 (inactive); in [6] it was 0.126 (inactive); in [14] it was -1.84 (inactive).

For the origin of these results see PubChem BioAssay.
